# According to the supplement of paper PMC8728848:
# The sample as a whole holds a higher share of the strongest signals than the screen did.
# B1: MSMEG3662-2a (Mycobacterium smegmatis), A0QYH7_MYCS2 (protein)
# chain: MGDTLTAGQKLERGGSLQSGNGAYTLTLQDDGNLVLYARDKAVWSTGTNGQDVVRAEVQTDGNFVLYTAEKPVWHTDTKGKKEVKLVLQDDRNLVLYAKDGPAWSSKTDTTEPPPPAPEPEKEAEVAPAAAEEAAPAPVAEPAPAEPAPAAPPPAPPAPRTYTVVSGDTLWAIAERFYGDGSKYQQIADASGIANPDLIHPGQVLTIP
# Experiments:
# Assay in all cases: glycan array binding signal (z-score within array); higher = stronger binding
# Conditions in all cases: glycan notation: IUPAC condensed, linker removed
# [1] = target: GlcNAc(b1-3)Gal(b1-4)GlcNAc(b1-2)[GlcNAc(b1-3)Gal(b1-4)GlcNAc(b1-6)]Man(a1-6)[GlcNAc(b1-3)Gal(b1-4)GlcNAc(b1-2)Man(a1-3)]Man(b1-4)GlcNAc(b1-4)GlcNAc
# In short: (§1)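 Glycan array binding is given as a within-array Z-score, which can be read as non-binding when negative. The arrays, 3228 of them, came from the Consortium for Functional Glycomics database and were retained only where the protein sequence was available. Z-scores were averaged across arrays of the same protein sequence at different concentrations or buffers and across linkers.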
# [2] = target: GlcNAc(b1-3)Gal(b1-4)GlcNAc(b1-3)Gal(b1-4)GlcNAc
# In short: as §1
# [3] = target: GlcNAc(b1-3)Gal(b1-4)GlcNAc(b1-3)GalNAc
# In short: as §1
# [4] = target: GlcNAc(b1-4)GlcNAc(b1-4)GlcNAc
# In short: as §1
# [5] = target: GlcNAc(b1-4)GlcNAc(b1-4)GlcNAc(b1-4)GlcNAc(b1-4)GlcNAc
# In short: as §1
# [6] = target: GlcNAc(b1-4)GlcNAc(b1-4)GlcNAc(b1-4)GlcNAc(b1-4)GlcNAc(b1-4)GlcNAc
# In short: as §1
# MurNAc(b1-4)GlcNAc = target: MurNAc(b1-4)GlcNAc
# In short: as §1
# [7] = target: Neu5Ac(a2-3)Gal(b1-3)GlcNAc
# In short: as §1
# Neu5Ac(a2-3)Gal(b1-4)Glc = target: Neu5Ac(a2-3)Gal(b1-4)Glc
# In short: as §1
# [8] = target: Neu5Ac(a2-3)Gal(b1-4)GlcNAc(b1-3)Gal
# In short: as §1
# [9] = target: Neu5Ac(a2-3)Gal(b1-4)GlcNAc(b1-3)Gal(b1-4)GlcNAc
# In short: as §1
# [10] = target: Neu5Ac(a2-3)Gal(b1-4)GlcNAc(b1-6)GalNAc
# In short: as §1
# [11] = target: Neu5Ac(a2-3)Gal(b1-4)[Fuc(a1-3)]GlcNAc
# In short: as §1
# [12] = target: Neu5Ac(a2-3)Gal(b1-4)[Fuc(a1-3)]GlcNAc(b1-3)Gal(b1-4)[Fuc(a1-3)]GlcNAc(b1-3)Gal(b1-4)[Fuc(a1-3)]GlcNAc
# In short: as §1
# [13] = target: Neu5Ac(a2-3)Gal(b1-4)[Fuc(a1-3)]GlcNAc(b1-3)GalNAc
# In short: as §1
# Neu5Ac(a2-3)GalNAc = target: Neu5Ac(a2-3)GalNAc
# In short: as §1
# [14] = target: Neu5Ac(a2-3)[Neu5Ac(a2-6)]GalNAc
# In short: as §1
# Neu5Ac(a2-6)Gal(b1-4)Glc = target: Neu5Ac(a2-6)Gal(b1-4)Glc
# In short: as §1
# [15] = target: Neu5Ac(a2-6)Gal(b1-4)GlcNAc(b1-2)Man(a1-3)[Neu5Ac(a2-6)Gal(b1-4)GlcNAc(b1-2)Man(a1-6)]Man(b1-4)GlcNAc(b1-4)GlcNAc
# In short: as §1
# [16] = target: Neu5Ac(a2-6)Gal(b1-4)GlcNAc(b1-2)Man(a1-6)[Man(a1-3)]Man(b1-4)GlcNAc(b1-4)GlcNAc
# In short: as §1
# [17] = target: Neu5Ac(a2-6)Gal(b1-4)GlcNAc(b1-3)Gal(b1-4)GlcNAc(b1-3)Gal(b1-4)GlcNAc(b1-2)Man(a1-3)[Neu5Ac(a2-6)Gal(b1-4)GlcNAc(b1-3)Gal(b1-4)GlcNAc(b1-3)Gal(b1-4)GlcNAc(b1-2)Man(a1-6)]GalNAc
# In short: as §1
# [18] = target: Neu5Ac(a2-6)Gal(b1-4)GlcNAc(b1-3)Gal(b1-4)[Fuc(a1-3)]GlcNAc(b1-3)Gal(b1-4)[Fuc(a1-3)]GlcNAc
# In short: as §1
# [19] = target: Neu5Ac(a2-6)GlcNAc(b1-4)GlcNAc(b1-4)GlcNAc
# In short: as §1
# [20] = target: Neu5Ac(a2-8)Neu5Ac(a2-3)Gal(b1-3)GalNAc(b1-4)[Neu5Ac(a2-8)Neu5Ac(a2-3)]Gal(b1-4)Glc
# In short: as §1
# [21] = target: Neu5Ac(a2-8)Neu5Ac(a2-8)Neu5Ac
# In short: as §1
binder,measurement,setting,value
B1,glycan array binding signal (z-score),[1],-0.017
same,glycan array binding signal (z-score),[2],-0.131
same,glycan array binding signal (z-score),[3],-0.121
same,glycan array binding signal (z-score),[4],3.59
same,glycan array binding signal (z-score),[5],8.12
same,glycan array binding signal (z-score),[6],13.9
same,glycan array binding signal (z-score),MurNAc(b1-4)GlcNAc,1.49
same,glycan array binding signal (z-score),[7],-0.039
same,glycan array binding signal (z-score),Neu5Ac(a2-3)Gal(b1-4)Glc,0.572
same,glycan array binding signal (z-score),[8],-0.15
same,glycan array binding signal (z-score),[9],0.065
same,glycan array binding signal (z-score),[10],-0.234
same,glycan array binding signal (z-score),[11],-0.124
same,glycan array binding signal (z-score),[12],-0.044
same,glycan array binding signal (z-score),[13],0.43
same,glycan array binding signal (z-score),Neu5Ac(a2-3)GalNAc,-0.06
same,glycan array binding signal (z-score),[14],-0.161
same,glycan array binding signal (z-score),Neu5Ac(a2-6)Gal(b1-4)Glc,-0.068
same,glycan array binding signal (z-score),[15],-0.046
same,glycan array binding signal (z-score),[16],-0.14
same,glycan array binding signal (z-score),[17],0.293
same,glycan array binding signal (z-score),[18],-0.129
same,glycan array binding signal (z-score),[19],1.58
same,glycan array binding signal (z-score),[20],0.097
same,glycan array binding signal (z-score),[21],-0.147
